Assay results from PubChem BioAssay AID1625 (Sanford-Burnham Center for Chemical Genomics, 2009).
About 570 (0.3%) of roughly 190,000 compounds were called active.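 How the source made its calls: active means z-score above 3 at 5 µM with at least 500 cells counted in the well; inconclusive means wells under 500 cells, flagged as cytotoxic or low count; inactive means the rest.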 What follows is part of a selection rich in actives, with near analogues and random picks from the rest.

assay: up-regulation of insulin promoter-GFP reporter – imaging, high-content screening, mouse beta cells (AID 1625); conditions: MIN6 insulin promoter-GFP reporter, at 5 µM; cell count: measured here: cytotoxicity, nuclei count; z-score: stronger effect = higher value;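 on cell count: total cells summed across four imaged fields per well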

| SMILES | cell count | z-score |
| --- | --- | --- |
| Cc1ccc(C(=O)N/C(=C\c2ccco2)C(=O)N2CCSCC2)cc1C | 1360 cells | -0.32 (inactive) |
| c1ccc2[nH]c(NCCN3CCOCC3)nc2c1 | 1180 cells | 0.66 (inactive) |
| CN1CCN(C(c2cc3cc4c(cc3[nH]c2=O)OCCO4)c2nnnn2C2CCCC2)CC1 (centres undefined) | 1180 cells | -0.16 (inactive) |
| O=[N+]([O-])c1ccccc1NCc1ccccc1Cl | 1120 cells | 0.76 (inactive) |
| CNC(=S)NNC(=O)c1oc2nc(-c3ccccc3)cc(-c3ccco3)c2c1N | 871 cells | 3.41 (active) |
| O=C(CCn1nnc2ccccc2c1=O)N[C@@H](Cc1c[nH]c2ccccc12)C(=O)O | 1030 cells | 0.15 (inactive) |
| CC(C)(C)c1ccc(CCC2OCC(CN3CCOCC3)O2)cc1 (centres undefined) | 1070 cells | -0.91 (inactive) |
| N#C/C(=C/c1ccc(-c2ccccc2[N+](=O)[O-])o1)C(=O)NCCN1CCCCC1 | 1040 cells | 0.44 (inactive) |
| COc1ccc(OC)c(S(=O)(=O)NCCC(C)C)c1 | 1220 cells | -0.95 (inactive) |
| COc1ccc(Cc2nnc(NC(=O)Cc3cccs3)s2)cc1 | 1270 cells | 3.48 (active) |
| O=S(=O)(NCCc1csc(-c2ccccc2)n1)c1cccnc1 | 1020 cells | 0.1 (inactive) |
| O=C(CSc1nc2ccccc2s1)Nc1ccc(C(=O)O)cc1 | 1290 cells | 0.75 (inactive) |
